From PubChem BioAssay
Records with an inconclusive call do not appear. Calls of active or inactive are those of the source.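 How the source made its calls, unless noted: active means growth inhibition above 25% in both replicates, a cutoff set 3 SD above the mean; inconclusive means above 25% in only one replicate; inactive means the rest.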

Legend:
[1] = Her2 expression decrease, cell viability multiplex – SKBR3 breast tumor cells, AlphaScreen, ATP viability, primary screen (AID 461;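 active means Her2 level under about 52% in both replicate screens, with viability over 70% of control, limit read from the data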;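 on Her2 level: lower value means less Her2 protein in the cells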;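 on viability: percent of carrier control wells set as 100% viability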); details: SKBR3 Her2 protein level, 18-24 h, measured here: SKBR3 viability, ATP luminescence, at 10 µM
[2] = target: Receptor tyrosine-protein kinase erbB-2 (Homo sapiens) (UniProt P04626); assay: as above; details: 18-24 h, at 10 µM, stronger effect = lower value
Chain of Receptor tyrosine-protein kinase erbB-2 (Homo sapiens) (P04626 whole entry, looked up): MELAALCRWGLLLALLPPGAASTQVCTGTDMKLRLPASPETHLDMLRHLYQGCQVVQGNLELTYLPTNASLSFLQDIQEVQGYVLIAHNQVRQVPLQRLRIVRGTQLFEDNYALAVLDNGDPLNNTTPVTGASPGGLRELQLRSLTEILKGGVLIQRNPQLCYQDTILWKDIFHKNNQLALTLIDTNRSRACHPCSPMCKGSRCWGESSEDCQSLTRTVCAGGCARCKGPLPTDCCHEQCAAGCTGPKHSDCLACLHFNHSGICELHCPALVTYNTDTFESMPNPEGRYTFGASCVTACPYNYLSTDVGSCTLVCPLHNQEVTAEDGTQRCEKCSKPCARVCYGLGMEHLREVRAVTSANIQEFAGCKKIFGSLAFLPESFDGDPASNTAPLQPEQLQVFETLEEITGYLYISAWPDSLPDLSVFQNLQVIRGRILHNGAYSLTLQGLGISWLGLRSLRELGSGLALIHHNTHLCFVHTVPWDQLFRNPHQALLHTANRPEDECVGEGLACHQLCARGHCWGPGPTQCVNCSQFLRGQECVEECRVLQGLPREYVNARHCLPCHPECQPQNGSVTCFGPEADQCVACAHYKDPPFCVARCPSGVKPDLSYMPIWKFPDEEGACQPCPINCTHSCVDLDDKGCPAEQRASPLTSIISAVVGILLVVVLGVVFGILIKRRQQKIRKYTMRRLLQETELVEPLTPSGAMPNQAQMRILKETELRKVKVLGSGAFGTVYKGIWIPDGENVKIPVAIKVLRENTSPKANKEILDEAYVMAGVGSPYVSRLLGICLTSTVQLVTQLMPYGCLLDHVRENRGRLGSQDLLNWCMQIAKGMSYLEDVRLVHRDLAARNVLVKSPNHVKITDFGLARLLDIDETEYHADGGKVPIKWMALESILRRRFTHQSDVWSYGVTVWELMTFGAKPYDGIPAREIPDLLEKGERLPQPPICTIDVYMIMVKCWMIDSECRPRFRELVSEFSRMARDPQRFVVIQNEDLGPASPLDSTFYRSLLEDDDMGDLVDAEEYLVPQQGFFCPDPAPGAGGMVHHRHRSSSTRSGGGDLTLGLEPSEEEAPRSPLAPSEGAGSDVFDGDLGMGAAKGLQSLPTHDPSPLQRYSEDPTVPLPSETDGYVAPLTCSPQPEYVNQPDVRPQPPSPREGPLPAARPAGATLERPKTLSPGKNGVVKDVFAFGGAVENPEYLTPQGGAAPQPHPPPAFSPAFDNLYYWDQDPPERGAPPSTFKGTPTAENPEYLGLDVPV

[3] = reduced viability of SK-BR-3 breast cancer cells – cell-based, 24 h, human, pilot screen (AID 572;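 active means viability at or below 10% of carrier control in both of two separate runs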;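 further: compound exposure lasted between 18 and 24 h rather than exactly 24 h; 100% = carrier-treated control wells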); details: SK-BR-3 viability, CellTiter-Glo luminescence, at 10 µM, stronger effect = lower value
[4] = HUVEC growth inhibition – cell-based, human, primary screen (AID 575;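 active means viability at or below 30% in both replicate assays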;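 further: 100% = median of untreated cell wells with 0.1% DMSO on each plate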); details: HUVEC proliferation, CellTiter-Glo luminescence, 72 h; at 10 µM; stronger effect = lower value
[5] = H69AR cell proliferation blockers – human, duplicate replicates, primary screen (AID 580;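 active means viability at or under a set limit in both replicates, limit being median viability minus 3 SD, cut at about 48% in these data, passing the limit was not always enough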;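 further: 100% = mean luminescence of untreated wells and 0% = no signal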); details: H69AR lung tumor cells viability, ATP luminescence, 72 h; at 10 µM; stronger effect = lower value
[6] = MRP1 drug-resistance reversers in H69AR cells – cell-based, doxorubicin co-treatment, pilot screen (AID 601;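 active means viability loss from added drug above about 55%, and viability with drug at most 40%, in both replicates, limit read from the data, passing the limit was not always enough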); details: CellTiter-Glo, 72 h, at 10 µM; for differential viability (reversal): stronger effect = higher value
[7] = yeast transport mutant growth inhibition pilot in 384-well plates, post-Golgi transport modulator project (AID 636; in the data active means inhibition above about 31%); details: absorbance 615 nm, about 18 h, stronger effect = higher value
[8] = growth suppression of yeast trafficking mutant, preliminary HTS, modulators of trafficking downstream of Golgi apparatus project, 1536-format plate, OD 615 nm (AID 637; in the data active means inhibition above about 30%); details: yeast transport mutant growth, absorbance 615 nm, 18 h; stronger effect = higher value
[9] = S. cerevisiae growth inhibition in permissive medium (OD615), pilot counter-assay for S. cerevisiae lifespan shortening project, permissive growth control (AID 705); details: OD615, 24 h, at 10 µM, stronger effect = higher value
[10] = S. cerevisiae growth inhibition in restrictive medium, OD615, pilot screen, restrictive growth control, yeast lifespan reduction project (AID 706;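 active means growth inhibition above a set limit, 3 SD over mean compound inhibition, in both replicates, cut at about 43% in these data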;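 further: modified DeaD lifespan yeast strain shifted to restrictive glucose medium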); details: OD615, 48 h, at 10 µM, stronger effect = higher value
[11] = doxorubicin toxicity protection in MRP-1 cells – H69AR cells, CellTiter-Glo, duplicate, MRP-1 activator project, pilot screen (AID 807;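 active means viability increase at or above a cutoff of the median across tested compounds plus 3 SD, cut at about 8.5% in these data, passing the limit was not always enough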;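 further: compound pretreatment 18-22 h then 72 h combined with doxorubicin; 0% = doxorubicin alone and 100% = vehicle without doxorubicin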); details: H69AR viability with doxorubicin, CellTiter-Glo luminescence; at 10 µM; stronger effect = higher value
[12] = viability of HCT116 without oncogenic beta-catenin – human colon tumor cells, pilot screen (AID 823;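 active means cell viability at or below a set limit in both duplicate runs, the limit being the all-compound median minus 4 SD, cut at about 23% in these data, passing the limit was not always enough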;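 further: 0% = wells killed by 20 µM Hyamine and 100% = untreated DMSO cell wells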); details: HCT116 beta-catenin knockout viability, CellTiter-Glo, 60 h; at 10 µM; stronger effect = lower value
[13] = viability of PTEN-null HCT116 cells – cell-based, HCT116 clonal line, CellTiter-Glo, pilot screen (AID 824;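 active means viability at or below 27.92% in each of two runs, the all-compound median minus 4 SD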;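 further: 0% = 20 µM Hyamine control and 100% = vehicle cell control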); details: HCT116 PTEN-deleted viability, 60 h, at 10 µM, stronger effect = lower value
[14] = RAM pathway blockade in budding yeast – dse1pr::URA3 reporter, 5-FOA selection, pilot screen (AID 869;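 active means inhibition over a set limit, the all-compound mean plus 3 SD, in both replicate runs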;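 further: 0% = DMSO wells with no growth and 100% = 10 µM 1-NA-PP1 with full growth; RAM network block rescues cells from 5-FOA so hits raise OD615 growth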); details: S. cerevisiae dse1pr::URA3 5-FOA growth, OD615, 2 d; at 10 µM; stronger effect = higher value; strain carries analog-sensitive mutant Cbk1 kinase
[15] = RAM signaling pathway blockade in yeast – S. cerevisiae, Pdr1DBD-CYC8 efflux-inhibited sensitized strain, primary screen (AID 1298;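 active means RAM network inhibition above 8.4% in each of two replicates, 3 SD over the compound average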;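 further: 0% = DMSO untreated cells without growth and 100% = 10 µM 1-NA-PP1 full growth; higher means more yeast growth rescued from 5-FOA killing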); details: S. cerevisiae cbk1-as DSE1-URA3 strain, 5-FOA growth OD615, 2 d; at 50 µM; stronger effect = higher value
[16] = H69AR cells + 2 uM doxorubicin, measured here: viability with 2 uM doxorubicin, stronger effect = lower value
[17] = H69AR cells, compound alone cytotoxicity

O=C(Nc1nc(-c2ccccn2)cs1)C1CC1
82%: viability [6, 17]
101%: viability [6, 16]
93.5%: viability [1]
inactive: Her2 level [2] 97.5% | viability [3] 93.5% | viability [4] 96.1% | viability [5] 82% | differential viability (reversal) ([6]; H69AR cells + 2 uM doxorubicin) -19.5% | inhibition [7] 1.07% | inhibition [8] -3.17% | growth inhibition [9] 0.675% | growth inhibition [10] 1.15% | viability increase [11] 0.73% | viability [12] 67.3% | viability [13] 70.5% | inhibition [14] 0.575% | RAM network inhibition [15] 0.89%

CC1CCCN(C(=O)c2cc3c(-c4ccc(Cl)cc4)nn(C)c3s2)C1 (stereo not drawn)
89%: viability [1]
92.5%: viability [6, 17]
91.7%: viability [6, 16]
inactive: Her2 level [2] 87% | viability [3] 89% | viability [4] 77.4% | viability [5] 92.5% | differential viability (reversal) ([6]; H69AR cells + 2 uM doxorubicin) 0.84% | inhibition [7] -1.54% | inhibition [8] 3% | growth inhibition [9] -9.3% | growth inhibition [10] -3.9% | viability increase [11] -2.82% | viability [12] 91.4% | viability [13] 93.3% | inhibition [14] 2.07% | RAM network inhibition [15] 1.62%

COCCNC(=O)C(C)N(c1ccc(Oc2ccccc2)cc1)S(C)(=O)=O (stereo not drawn)
inactive: Her2 level [2] 95.5% | viability [3] 112% | viability [4] 102% | viability [5] 96.5% | differential viability (reversal) ([6]; H69AR cells + 2 uM doxorubicin) 7.53% | inhibition [7] -0.65% | inhibition [8] 3.44% | growth inhibition [9] -4.62% | growth inhibition [10] 4.17% | viability increase [11] -0.82% | viability [12] 90.7% | viability [13] 91.6% | inhibition [14] -0.1% | RAM network inhibition [15] 3.42%
96.5%: viability [6, 17]
89%: viability [6, 16]
112%: viability [1]

CN(C1CCCCC1)S(=O)(=O)c1ccc(S(=O)(=O)N2CCN(CCC#N)CC2)cc1
inactive: Her2 level [2] 92.5% | viability [3] 89.5% | viability [4] 98.5% | viability [5] 103% | differential viability (reversal) ([6]; H69AR cells + 2 uM doxorubicin) 27.9% | inhibition [7] -2.27% | inhibition [8] 4.26% | growth inhibition [9] -11.3% | growth inhibition [10] -3.55% | viability increase [11] -1.47% | viability [12] 97.2% | viability [13] 91.5% | inhibition [14] 0.805% | RAM network inhibition [15] 1.41%
89.5%: viability [1]
74.8%: viability [6, 16]
103%: viability [6, 17]

Cc1ccccc1-n1c(Cn2c(=O)sc3ccccc32)nnc1SCC(N)=O
96.5%: viability [1]
78.6%: viability [6, 16]
inactive: Her2 level [2] 94.5% | viability [3] 96.5% | viability [4] 92.3% | viability [5] 84.8% | differential viability (reversal) ([6]; H69AR cells + 2 uM doxorubicin) 6.29% | inhibition [7] -6.27% | inhibition [8] -1.97% | growth inhibition [9] -3.65% | growth inhibition [10] -3.06% | viability increase [11] 1.68% | viability [12] 107% | viability [13] 106% | inhibition [14] 0.455% | RAM network inhibition [15] 4.35%
84.8%: viability [6, 17]

O=C(c1cccs1)N1CCc2ccccc21
inactive: Her2 level [2] 82% | viability [3] 110% | viability [4] 83% | viability [5] 94% | differential viability (reversal) ([6]; H69AR cells + 2 uM doxorubicin) 14.6% | inhibition [7] -5.47% | inhibition [8] 0.97% | growth inhibition [9] 1.98% | growth inhibition [10] 1.57% | viability increase [11] -1.9% | viability [12] 96.3% | viability [13] 95.8% | inhibition [14] 1.48% | RAM network inhibition [15] 1.66%
94%: viability [6, 17]
110%: viability [1]
79.5%: viability [6, 16]

CCOC(=O)c1c(C)n(C)c2c(C)cc(O)c(OC(C)=O)c12
93%: viability [1]
101%: viability [6, 17]
inactive: Her2 level [2] 83.5% | viability [3] 93% | viability [4] 103% | viability [5] 101% | differential viability (reversal) ([6]; H69AR cells + 2 uM doxorubicin) 13.4% | inhibition [7] -3.9% | inhibition [8] 0.5% | growth inhibition [9] -11.9% | growth inhibition [10] -6.75% | viability increase [11] -5.24% | viability [12] 78.5% | viability [13] 86.8% | inhibition [14] 1.42% | RAM network inhibition [15] 1.23%
87.3%: viability [6, 16]

COc1cccc(C2CC(c3c(Cl)cccc3Cl)n3nc(N)nc3N2)c1 (stereo not drawn)
97%: viability [1]
79.3%: viability [6, 16]
inactive: Her2 level [2] 104% | viability [3] 97% | viability [4] 81.2% | viability [5] 83.6% | differential viability (reversal) ([6]; H69AR cells + 2 uM doxorubicin) 4.33% | inhibition [7] -4.53% | inhibition [8] -0.98% | growth inhibition [9] 4.74% | growth inhibition [10] 9.22% | viability increase [11] -0.07% | viability [12] 103% | viability [13] 91.4% | inhibition [14] -0.3% | RAM network inhibition [15] 6.92%
83.6%: viability [6, 17]

O=C(COC(=O)C1CC2C=CC1C2)Nc1ccc2c(c1)OC(F)(F)O2 (stereo not drawn)
inactive: Her2 level [2] 89.5% | viability [3] 119% | viability [4] 84.2% | viability [5] 94.3% | differential viability (reversal) ([6]; H69AR cells + 2 uM doxorubicin) -1.17% | inhibition [7] -1.95% | inhibition [8] -0.49% | growth inhibition [9] -9.33% | growth inhibition [10] 3.8% | viability increase [11] 3.74% | viability [12] 89.2% | viability [13] 96.2% | inhibition [14] 1.08% | RAM network inhibition [15] -2.17%
119%: viability [1]
95.5%: viability [6, 16]
94.3%: viability [6, 17]
